Data on 24 compounds can be found in the supplement of paper PMC10127200.

Structures can show the parent of a compound that is named as a salt.

What all share (experiment): Euclidean distance of Cell Painting phenotypic profile (signed KS, 77 features) to DMSO centroid (dimensionless distance); 5 or 10 uM (library dependent); higher = stronger phenotypic change vs DMSO (phenoactivity)
Common to all, as to details: 48 h

One assay deals with 786-O. Put shortly:
(§1)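 Five cancer lines and a healthy fibroblast line received library compounds at 10 or 5 uM (library-dependent, 0.1% DMSO final) for 48 h. Stained cells were imaged confocally at 20X (9 fields/well). Harmony extracted 77 features, each scored as a signed Kolmogorov-Smirnov statistic against same-plate vehicle wells. Profiles were plate-position corrected, correlation-weighted and replicate-averaged at the top dose. Phenoactivity is the Euclidean distance from each profile to the median vehicle profile.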

The next assay relates to A549. Put shortly: as §1
The subject of a further assay is DU145. Put shortly:
as §1

Another assay deals with FB. Put shortly:
as §1

Another assay concerns HEPG2. The procedure, abridged: as §1
In a further assay the test system is OVCAR4. Put shortly: as §1

Turning to `N=C(N)NCCN1CCCCCCC1` [Guanethidine Monosulfate], the Euclidean distance in the assay with 786-O is 1.05; in the assay on A549, 1.78; with DU145, 0.775; with FB, 1.38; with HEPG2, 0.975; in the assay with OVCAR4, 1.68.
Take `COc1cc([C@@H]2c3cc4c(cc3[C@@H](O[C@@H]3O[C@@H]5CO[C@@H](C)O[C@H]5[C@H](O)[C@H]3O)[C@H]3COC(=O)[C@H]23)OCO4)cc(OC)c1O` [Etoposide]: the Euclidean distance in the assay with 786-O stood at 4.29; in the assay with A549, 2.57; in the assay with DU145, 3.62; with FB, 3.88; with HEPG2 it was 4.18; with OVCAR4, 3.21.
In the case of `CSc1ccc2c(c1)N(CCC1CCCCN1C)c1ccccc1S2` (centres undefined) [Thioridazine hydrochloride], the Euclidean distance was determined as 2.83 in the assay on 786-O; 2.98 in the assay with A549; 2.37 in the assay on DU145; 3.14 in the assay with FB; 3.33 in the assay on HEPG2; 2.62 in the assay with OVCAR4.
For `Cc1cn([C@@H]2C[C@@H](O)[C@H](CO)O2)c(=O)[nH]c1=O` [Telbivudine], the Euclidean distance in the assay on 786-O is 1.15; in the assay with A549 it was 0.884; in the assay with DU145 it was 0.651; with FB, 1.53; with HEPG2 it was 0.469; in the assay on OVCAR4, 1.12.
Take `Nc1ncnc2c1c(-c1cccc(OCc3ccccc3)c1)cn2C1CC(CN2CCCC2)C1` (centres undefined): the Euclidean distance is 2.84 in the assay on 786-O; 3.18 in the assay on A549; 2.28 in the assay with DU145; 3.95 with FB; 3.36 with HEPG2; 1.87 in the assay on OVCAR4.
Take `CC1(C)S[C@@H]2[C@H](NC(=O)Cc3ccccc3)C(=O)N2[C@H]1C(=O)O` [Penicillin G Sodium]: the Euclidean distance with 786-O stood at 1.04; with A549, 0.576; in the assay on DU145, 1.12; in the assay on FB it was 0.979; in the assay with HEPG2, 0.871; in the assay with OVCAR4 it was 1.93.
In the case of `NC(=NCCCCCCN=C(N)N=C(N)Nc1ccc(Cl)cc1)N=C(N)Nc1ccc(Cl)cc1` [Chlorhexidine?2HCl], the Euclidean distance with 786-O worked out at 2.98; with A549, 3.13; in the assay on DU145, 2.18; in the assay with FB, 1.67; with HEPG2 it was 2.59; in the assay with OVCAR4, 2.56.
Take `CCCCC1=NC2(CCCC2)C(=O)N1Cc1ccc(-c2ccccc2S(=O)(=O)Nc2noc(C)c2C)c(COCC)c1`: the Euclidean distance in the assay with 786-O is 1.6; in the assay with A549, 0.599; with DU145 it was 1.01; with FB, 0.872; in the assay on HEPG2, 0.445; in the assay with OVCAR4 it was 0.927.
Turning to `C[C@H]1COc2c(C3(N)CC3)c(F)cc3c(=O)c(C(=O)O)cn1c23` [Pazufloxacin mesylate], the Euclidean distance amounted to 1 with 786-O; 1.18 with A549; 0.975 in the assay on DU145; 0.993 in the assay with FB; 1.28 in the assay on HEPG2; 1.36 in the assay on OVCAR4.
`C#C[C@]1(OC(C)=O)CC[C@H]2[C@@H]3CCC4=C[C@@H](OC(C)=O)CC[C@@H]4[C@H]3CC[C@@]21C` [Ethynodiol diacetate]: the Euclidean distance was determined as 1.27 in the assay on 786-O; 1.31 in the assay on A549; 0.938 with DU145; 1.29 in the assay on FB; 0.735 with HEPG2; 1.1 with OVCAR4.
For the compound `NCCS` [Cysteamine HCl], the Euclidean distance is 0.86 in the assay on 786-O; 0.424 in the assay on A549; 0.624 in the assay on DU145; 1.02 in the assay with FB; 0.897 with HEPG2; 1.07 in the assay on OVCAR4.
As for `O=c1c2ccccc2oc2ccccc12` [Xanthone], the Euclidean distance with 786-O turned out to be 1; in the assay with A549 it was 1.28; in the assay with DU145, 1.24; in the assay with FB it was 1.02; with HEPG2 it was 0.607; in the assay on OVCAR4, 1.14.
Consider `COc1ccc(C(=O)NCc2ccc(OCCN(C)C)cc2)cc1OC` [Itopride hydrochloride], for which the Euclidean distance in the assay with 786-O turned out to be 1.63; in the assay with A549 it was 0.807; in the assay on DU145 it was 0.903; with FB, 0.871; in the assay on HEPG2 it was 1.09; in the assay on OVCAR4, 0.695.
For the compound `COc1cc(Cc2cnc(N)nc2N)cc(OC)c1OC` [Trimethoprim], the Euclidean distance turned out to be 1.42 in the assay on 786-O; 0.849 in the assay on A549; 0.917 in the assay on DU145; 1.39 in the assay with FB; 0.86 with HEPG2; 1.12 in the assay with OVCAR4.
Turning to `COc1cc2c(cc1O)CC[C@@H]1[C@@H]2CC[C@]2(C)[C@@H](O)CC[C@@H]12` [2-Methoxyestradiol (2-MeOE2)], the Euclidean distance stood at 2.47 in the assay with 786-O; 2.67 with A549; 2.66 with DU145; 2.05 in the assay on FB; 2.07 in the assay on HEPG2; 2.42 in the assay on OVCAR4.
Consider `NCCCC[C@@H]1NC(=O)[C@@H](Cc2ccccc2)NC(=O)[C@H](CC(=O)O)NC(=O)CNC(=O)[C@H](CCCN=C(N)N)NC1=O` [Cyclo (-RGDfK)], for which the Euclidean distance in the assay with 786-O was 2.63; in the assay on A549, 1; with DU145 it was 2.08; in the assay on FB, 0.709; with HEPG2 it was 3.57; with OVCAR4 it was 2.1.
Consider `CC(=O)O/N=C1\C(=O)N(Cc2cc(Cl)ccc2Cl)c2ccc(Cl)cc21`, for which the Euclidean distance in the assay with 786-O came to 0.757; in the assay with A549, 0.621; in the assay on DU145, 0.687; in the assay with FB, 0.682; with HEPG2 it was 0.571; in the assay on OVCAR4, 1.34.
With `O=C(O)c1ccc(N2C(=O)/C(=C\c3ccc(-c4ccc([N+](=O)[O-])cc4)o3)C=C2c2ccccc2)cc1`, the Euclidean distance in the assay on 786-O stood at 0.841; in the assay with A549, 1.23; in the assay on DU145, 0.74; in the assay with FB it was 0.72; with HEPG2, 1.83; with OVCAR4, 0.995.
Take `O=C(c1ccc(C(=O)N2CCC(N3CCCC3)CC2)c(Nc2ccccc2)c1)N1CCC(N2CCCC2)CC1`: the Euclidean distance was found to be 0.8 with 786-O; 1.05 in the assay with A549; 0.703 in the assay with DU145; 0.904 with FB; 0.536 with HEPG2; 0.678 in the assay on OVCAR4.
Regarding `CC(O)Cn1cnc2c1c(=O)n(C)c(=O)n2C` (centres undefined) [Proxyphylline], the Euclidean distance in the assay with 786-O was 1.48; in the assay with A549, 0.998; in the assay with DU145, 0.788; with FB it was 0.934; in the assay on HEPG2, 0.686; with OVCAR4, 1.03.
In the case of `COc1cc2ncnc(Sc3nnc(C)s3)c2cc1OC`, the Euclidean distance with 786-O is 1.26; in the assay on A549, 1.44; in the assay on DU145, 0.977; with FB, 1.09; in the assay with HEPG2, 2.45; in the assay with OVCAR4, 1.9.
In the case of `CC1(N)CCN(c2cccnc2NC(=O)c2nc(-c3ncccc3C(F)(F)F)cnc2N)CC1`, the Euclidean distance stood at 2.98 with 786-O; 2.64 in the assay on A549; 3.38 in the assay on DU145; 2.85 in the assay with FB; 3.49 in the assay on HEPG2; 2.63 with OVCAR4.
`Cc1ccc(S(=O)(=O)OCC(=O)Nc2ccc(C(=O)O)c(O)c2)cc1`: the Euclidean distance with 786-O is 1.33; in the assay on A549, 1.22; with DU145, 1.04; in the assay on FB, 0.948; with HEPG2, 0.793; with OVCAR4 it was 1.47.
Turning to `CCN(CC)CCCC(C)Nc1c2ccc(Cl)cc2nc2ccc(OC)cc12` (centres undefined) [Quinacrine Dihydrochloride Dihydrate], the Euclidean distance is 4.25 in the assay with 786-O; 5.06 with A549; 4.71 in the assay with DU145; 6.12 in the assay with FB; 4.78 with HEPG2; 4.71 in the assay on OVCAR4.
